From PubChem BioAssay AID2061322 (National Center for Advancing Translational Sciences (NCATS), 2025) come the findings set out here.

Inconclusive results are not listed. The source made the active and inactive calls. Calls come from the whole dose curve; as a rule, active = well fitted inhibition curve with a large enough effect; inconclusive = small, poorly fitted or top-dose-only effect; inactive = flat fitted curve, though single readings scatter.

The nature of this assay: Identification of antibody-drug conjugate (ADC) payloads which are substrates of ATP-binding cassette drug efflux transporters: ABCG2-HEK293-R5 cell line with Ko143. The note with it: ABCG2-HEK293-R5 with Ko143, CellTiter-Glo viability, 48 h. An excerpt:
Antibody-drug conjugates (ADCs) feature an antibody recognizing a specific protein joined to a potent toxic payload. Numerous antibody-drug conjugates have received FDA approval; however, clinical resistance arises. Resistance mechanisms include decreased expression or mutation of the antibody target, impaired payload release, or increased expression of ATP-binding cassette (ABC) efflux transporters associated with multidrug resistance. We therefore sought to characterize the interaction of ABC multidrug transporters with ADC payloads. We performed a high-throughput screen with 27 common ADC payloads using cells lines expressing ABC transporters P-glycoprotein (P-gp, encoded by ABCB1) or ABCG2 (encoded by ABCG2). Confirmatory assays were also performed using cells transfected to express P-gp, ABCG2, or MRP1 (encoded by ABCC1). Several commonly used ADC payloads were substrates of P-gp, including calicheamicin gamma1, monomethyl auristatin E, DM1, and DM4. All the pyrrolobenzodiazepines tested - SJG136, SGD-1882, SG2057, and SG3199 - were substrates of P-gp, ABCG2, and MRP1. […] These findings highlight the risk of transporter-mediated resistance with certain ADC payloads and underscore the importance of selecting payloads that evade ABC transporter recognition in future ADC development.
HEK-293 cells were transfected with empty vector (pcDNA) or vector containing the human ABCB1 (MDR-19), ABCG2 (R-5), or ABCC1 gene (MRP1) and were maintained in EMEM with 2 mg/mL G418 added to maintain transporter expression. The HeLa derivative KB-3-1 and the P-gp overexpressing KB-8-5-11 subline were maintained in DMEM; KB-8-5-11 additionally received 100 ng/mL colchicine. H460 parental cells were obtained from the Division of Cancer Treatment and Diagnosis Tumor Repository, National Cancer Institute at Frederick, MD and were cultured in RPMI. The ABCG2 expressing subline H460 MX20 was generated by selecting H460 cells in 20 nM mitoxantrone. Media in all cases was supplemented with 10% FBS and 1% penicillin-streptomycin. […]
For `COc1cc2cc(C(=O)N3C[C@@H](CCl)c4c3cc(O)c3ccccc43)[nH]c2c(OC)c1OC`, the Potency was 15 nM (active). `CC[C@H](C)[C@@H]([C@@H](CC(=O)N1CCC[C@H]1[C@H](OC)[C@@H](C)C(=O)N[C@H](C)[C@@H](O)c1ccccc1)OC)N(C)C(=O)[C@@H](NC(=O)[C@H](C(C)C)N(C)C)C(C)C`: the Potency was 16.9 nM (active). Consider `COc1cc2cc(c1Cl)N(C)C(=O)C[C@H](OC(=O)[C@H](C)N(C)C(=O)CCC(C)(C)S)[C@]1(C)OC1[C@H](C)C1C[C@@](O)(NC(=O)O1)[C@H](OC)/C=C/C=C(\C)C2` (stereo partly drawn), for which the Potency is 1.7 nM (active).
